Experiment in all cases: yeast three-hybrid, YBZ-1, SC-Leu-His + 0.5 mM 3-AT, 4 days
Holding throughout (settings): tags: N-Gal4 AD-HA kept; label: inside an RPR1-promoter hybrid RNA with tandem MS2 sites; ssRNA

One test has as its target PUM1 PUF domain R5-GYV (Homo sapiens, UniProt Q14671 828-1176, C1007G;R1008Y;Q1011V). The gist of the method: (§1)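 Pumilio-1 PUF domain libraries, randomized (NNK) at the three base-contacting residues of each repeat, were co-expressed with matching RNA elements from a centromeric plasmid in strain YBZ-1 (LexA–MS2 coat fusion, HIS3 reporter). Transformants were plated on SC-Leu (input) and SC-Leu-His + 0.5 mM 3-AT (selection) for four days, and repeat regions were PCR-amplified and Illumina-sequenced. The interaction score is the log2 change in variant frequency from input to selection, with pseudocount 1 where absent.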

For a further test, the target named is PUM1 PUF domain R5-MKR (Homo sapiens, UniProt Q14671 828-1176, C1007M;R1008K;Q1011R). The gist of the method:
as §1

A further test deals with PUM1 PUF domain R5-PWL (Homo sapiens, UniProt Q14671 828-1176, C1007P;R1008W;Q1011L). The method in brief: as §1
The target of another test is PUM1 PUF domain R5-MRG (Homo sapiens, UniProt Q14671 828-1176, C1007M;Q1011G). The method in brief:
as §1

In another test the target is PUM1 PUF domain R1-NFR (Homo sapiens, UniProt Q14671 828-1176, S863N;R864F;Q867R). The method in brief: as §1
A further test has as its target PUM1 PUF domain R8-YYK (Homo sapiens, UniProt Q14671 828-1176, N1122Y;Q1126K). The gist of the method:
as §1

Another test has as its target PUM1 PUF domain R3-QRR (Homo sapiens, UniProt Q14671 828-1176, C935Q;Q939R). The gist of the method: as §1
Another test deals with PUM1 PUF domain R3-RQE (Homo sapiens, UniProt Q14671 828-1176, C935R;R936Q;Q939E). The method in brief: as §1
Another test deals with PUM1 PUF domain R3-RQP (Homo sapiens, UniProt Q14671 828-1176, C935R;R936Q;Q939P). The gist of the method:
as §1

The next test deals with PUM1 PUF domain R4-NRR (Homo sapiens, UniProt Q14671 828-1176, H972R;Q975R). The method in brief: as §1
For a further test, the target named is PUM1 PUF domain R7-ERQ (Homo sapiens, UniProt Q14671 828-1176, S1079E;N1080R;E1083Q). The method in brief:
as §1

The target in another test is PUM1 PUF domain R4-ALG (Homo sapiens, UniProt Q14671 828-1176, N971A;H972L;Q975G). The gist of the method:
as §1

In a further test the target is PUM1 PUF domain R5-VRV (Homo sapiens, UniProt Q14671 828-1176, C1007V;Q1011V). The gist of the method: as §1
Another test deals with T1, PUM1 PUF domain R6-DWQ (Homo sapiens, UniProt Q14671 828-1176, N1043D;Y1044W).
T1 sequence: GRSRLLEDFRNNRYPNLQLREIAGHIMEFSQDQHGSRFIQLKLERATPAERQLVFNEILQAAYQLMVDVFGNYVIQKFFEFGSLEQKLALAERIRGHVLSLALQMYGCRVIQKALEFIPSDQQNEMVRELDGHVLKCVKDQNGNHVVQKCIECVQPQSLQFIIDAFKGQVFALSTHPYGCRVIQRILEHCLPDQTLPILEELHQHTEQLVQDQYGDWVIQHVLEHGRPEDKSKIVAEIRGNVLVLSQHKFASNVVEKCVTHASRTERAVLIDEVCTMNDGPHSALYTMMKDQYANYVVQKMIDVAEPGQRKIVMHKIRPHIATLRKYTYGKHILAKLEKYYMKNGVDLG
The method in brief: as §1

For another test, the target named is PUM1 PUF domain R3-GYF (Homo sapiens, UniProt Q14671 828-1176, C935G;R936Y;Q939F). The method in brief:
as §1

The target of another test is PUM1 PUF domain R3-YRF (Homo sapiens, UniProt Q14671 828-1176, C935Y;Q939F). The gist of the method: as §1
A further test deals with PUM1 PUF domain R5-GQQ (Homo sapiens, UniProt Q14671 828-1176, C1007G;R1008Q). The gist of the method:
as §1

The next test concerns the target PUM1 PUF domain R5-EKL (Homo sapiens, UniProt Q14671 828-1176, C1007E;R1008K;Q1011L). The gist of the method:
as §1

For a further test, the target named is PUM1 PUF domain R5-KRE (Homo sapiens, UniProt Q14671 828-1176, C1007K;Q1011E). The gist of the method:
as §1

In another test the target is PUM1 PUF domain R5-KSW (Homo sapiens, UniProt Q14671 828-1176, C1007K;R1008S;Q1011W). The gist of the method: as §1
PUM1 PUF domain R5-KSW, sequence (Q14671 828-1176 C1007K/R1008S/Q1011W): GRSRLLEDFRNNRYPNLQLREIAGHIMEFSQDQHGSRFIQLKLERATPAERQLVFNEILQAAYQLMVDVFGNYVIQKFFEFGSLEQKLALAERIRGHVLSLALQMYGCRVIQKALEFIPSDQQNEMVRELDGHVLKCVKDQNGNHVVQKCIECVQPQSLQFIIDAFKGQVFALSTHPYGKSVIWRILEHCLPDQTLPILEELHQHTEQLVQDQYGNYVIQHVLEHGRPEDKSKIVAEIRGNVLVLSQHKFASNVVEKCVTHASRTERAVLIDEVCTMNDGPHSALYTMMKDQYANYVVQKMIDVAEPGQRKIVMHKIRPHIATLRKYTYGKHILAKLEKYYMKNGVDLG

Among the data in PMC8384837, “Expanding the binding specificity for RNA recognition by a PUF domain” are binding signal values, retold here.

PUM1 PUF domain R5-KRE, sequence (Q14671 828-1176 C1007K/Q1011E): as the sequence (Q14671 828-1176 C1007K/R1008S/Q1011W) above, with S181R, W184E counted along it
PUM1 PUF domain R7-ERQ, sequence (Q14671 828-1176 S1079E/N1080R/E1083Q): as the sequence (Q14671 828-1176 C1007K/R1008S/Q1011W) above, with K180C, S181R, W184Q, S252E, N253R, E256Q counted along it

With “GGCUAGAACUAGUGGAUCCCCCGGCGCCCGGCGGCUCGAGCCCGGGUAAGUGUGAAUAGUCUGCAUGCCGCCGGGCGCCAUGCCUGCAGGUCGACUCUAGAAAACAUG”, in the test with PUM1 PUF domain R5-GYV, the binding signal was 2.9 log2 enrichment (interaction score).

For “GGCUAGAACUAGUGGAUCCCCCGGCGCCCGGCGGCUCGAGCCCGGGUAAGUGUUAAUAGUCUGCAUGCCGCCGGGCGCCAUGCCUGCAGGUCGACUCUAGAAAACAUG”, the binding signal with PUM1 PUF domain R5-MKR is 1.52 log2 enrichment (interaction score); with PUM1 PUF domain R5-PWL it was 3.31 log2 enrichment (interaction score); with PUM1 PUF domain R5-MRG, 3.12 log2 enrichment (interaction score).

With “GGCUAGAACUAGUGGAUCCCCCGGCGCCCGGCGGCUCGAGCCCGGGUAAGUGUAAAUCGUCUGCAUGCCGCCGGGCGCCAUGCCUGCAGGUCGACUCUAGAAAACAUG”, the binding signal in the test with PUM1 PUF domain R1-NFR is 6.39 log2 enrichment (interaction score).

For the sequence “GGCUAGAACUAGUGGAUCCCCCGGCGCCCGGCGGCUCGAGCCCGGGUAAGCGUAAAUAGUCUGCAUGCCGCCGGGCGCCAUGCCUGCAGGUCGACUCUAGAAAACAUG”, the binding signal with PUM1 PUF domain R8-YYK is 4.78 log2 enrichment (interaction score).

In the case of “GGCUAGAACUAGUGGAUCCCCCGGCGCCCGGCGGCUCGAGCCCGGGUAAGUGUAAUUAGUCUGCAUGCCGCCGGGCGCCAUGCCUGCAGGUCGACUCUAGAAAACAUG”, the values for the binding signal with PUM1 PUF domain R3-QRR, with PUM1 PUF domain R3-RQE and with PUM1 PUF domain R3-RQP were 4.3 log2 enrichment (interaction score), 2.81 log2 enrichment (interaction score) and 3.85 log2 enrichment (interaction score), respectively.

For “GGCUAGAACUAGUGGAUCCCCCGGCGCCCGGCGGCUCGAGCCCGGGUAAGUGUAUAUAGUCUGCAUGCCGCCGGGCGCCAUGCCUGCAGGUCGACUCUAGAAAACAUG”, the binding signal in the test with PUM1 PUF domain R4-NRR was 1.51 log2 enrichment (interaction score).

Consider “GGCUAGAACUAGUGGAUCCCCCGGCGCCCGGCGGCUCGAGCCCGGGUAAGUGUACAUAGUCUGCAUGCCGCCGGGCGCCAUGCCUGCAGGUCGACUCUAGAAAACAUG”, for which, in the test with PUM1 PUF domain R4-NRR, the binding signal is 3.57 log2 enrichment (interaction score).

As for “GGCUAGAACUAGUGGAUCCCCCGGCGCCCGGCGGCUCGAGCCCGGGUAAGUCUAAAUAGUCUGCAUGCCGCCGGGCGCCAUGCCUGCAGGUCGACUCUAGAAAACAUG”, in the test with PUM1 PUF domain R7-ERQ, the binding signal was 2.6 log2 enrichment (interaction score).

“GGCUAGAACUAGUGGAUCCCCCGGCGCCCGGCGGCUCGAGCCCGGGUAAGUGUAAAUAGUCUGCAUGCCGCCGGGCGCCAUGCCUGCAGGUCGACUCUAGAAAACAUG”: the binding signal in the test with PUM1 PUF domain R4-ALG was 2.12 log2 enrichment (interaction score); with PUM1 PUF domain R5-VRV, 3.36 log2 enrichment (interaction score); in the test with PUM1 PUF domain R6-DWQ, 2.34 log2 enrichment (interaction score); in the test with PUM1 PUF domain R3-GYF, 5.74 log2 enrichment (interaction score); with PUM1 PUF domain R5-MRG it was 0.66 log2 enrichment (interaction score); in the test with PUM1 PUF domain R3-YRF, 1.16 log2 enrichment (interaction score).

In the case of “GGCUAGAACUAGUGGAUCCCCCGGCGCCCGGCGGCUCGAGCCCGGGUAAGUGCAAAUAGUCUGCAUGCCGCCGGGCGCCAUGCCUGCAGGUCGACUCUAGAAAACAUG”, the binding signal with PUM1 PUF domain R6-DWQ is 2.44 log2 enrichment (interaction score).

Turning to “GGCUAGAACUAGUGGAUCCCCCGGCGCCCGGCGGCUCGAGCCCGGGUAAGUGUCAAUAGUCUGCAUGCCGCCGGGCGCCAUGCCUGCAGGUCGACUCUAGAAAACAUG”, the binding signal with PUM1 PUF domain R5-MKR is 2.84 log2 enrichment (interaction score); with PUM1 PUF domain R5-GQQ it was 4.12 log2 enrichment (interaction score); with PUM1 PUF domain R5-EKL, 2.47 log2 enrichment (interaction score); with PUM1 PUF domain R5-KRE, 2.98 log2 enrichment (interaction score); with PUM1 PUF domain R5-MRG it was 0.97 log2 enrichment (interaction score); in the test with PUM1 PUF domain R5-KSW, 2.82 log2 enrichment (interaction score).

Turning to “GGCUAGAACUAGUGGAUCCCCCGGCGCCCGGCGGCUCGAGCCCGGGUAAGUGUAAGUAGUCUGCAUGCCGCCGGGCGCCAUGCCUGCAGGUCGACUCUAGAAAACAUG”, the binding signal is 3.94 log2 enrichment (interaction score) with PUM1 PUF domain R3-QRR and 5.65 log2 enrichment (interaction score) with PUM1 PUF domain R3-YRF.
